Source: PubChem BioAssay AID2284078 (EPA ToxCast)
Calls of active or inactive are those of the source. Rule for the calls: active = hit-call score of the fitted dose curve at least 0.9, where 1 is the maximum; inactive = score below 0.9.

target: human CHK1 (CHEK1) CAMK Kinase, CHEK1 (gene 1111) (UniProt O14757); assay: ERF_TW_ENZ_hCHK1: Eurofins (ERF) Enzymatic Radiometric [10 uM ATP] KinaseProfiler LeadHunter Assay for human CHK1 (CHEK1) CAMK Kinase
Experimental: ERF_TW_ENZ_hCHK1 is a biochemical, single-readout assay that uses extracted gene-proteins in a cell-free assay. Measurements were taken 0.5 hour after chemical dosing in a 96-well plate. See CHK1 Human CAMK Kinase Enzymatic Radiometric Assay [10 uM ATP], Panlabs.ERF_TW_ENZ_hCHK1 is an assay component calculated from the ERF_TW_ENZ_hCHK1 assay. It is designed to measure enzyme activity using a type of enzyme reporter as detected by scintillation counting with radiometry technology.Data from the assay component ERF_TW_ENZ_hCHK1 was analyzed at the assay endpoint, ERF_TW_ENZ_hCHK1, in the positive analysis fitting direction relative to DMSO as the negative control and baseline of activity. Using a type of enzyme reporter, loss-of-signal activity can be used to understand changes in enzymatic activity as they relate to gene CHEK1. To generalize the intended target to other relatable targets, this assay endpoint is annotated to the kinase intended target family, where the subfamily is serine/threonine kinase.
CHK1 (h) is incubated with 8 mM MOPS pH 7.0, 0.2 mM EDTA, 200 uM […], 10 mM MgAcetate and [gamma-33P]-ATP (specific activity and concentration as required). The reaction is initiated by the addition of the Mg/ATP mix. After incubation for 40 minutes at room temperature, the reaction is stopped by the addition of phosphoric acid to a concentration of 0.5%. An aliquot of the reaction is then spotted onto a filter and washed four times for 4 minutes in 0.425% phosphoric acid and once in methanol prior to drying and scintillation counting. Test Sample Requirements: Compound should be supplied in 100%DMSO. We require a stock solution at a concentration of at least 50x higher than the Final Assay Concentration of your cpd. A 10mM stock is also acceptable. When ordering fewer than 60 kinase assays, we need 120uL of 50x concentrated stock. For more than 60 assays, we need 420uL of 50xcc stock. Please apply the conversion if you provide 10mM stock solution or compounds in powder form (pre-weighed is required). From 50 cpds supplied as solids, the TAT will be extended.

Chain of human CHK1 (CHEK1) CAMK Kinase, CHEK1 (gene 1111) (O14757 whole entry, looked up): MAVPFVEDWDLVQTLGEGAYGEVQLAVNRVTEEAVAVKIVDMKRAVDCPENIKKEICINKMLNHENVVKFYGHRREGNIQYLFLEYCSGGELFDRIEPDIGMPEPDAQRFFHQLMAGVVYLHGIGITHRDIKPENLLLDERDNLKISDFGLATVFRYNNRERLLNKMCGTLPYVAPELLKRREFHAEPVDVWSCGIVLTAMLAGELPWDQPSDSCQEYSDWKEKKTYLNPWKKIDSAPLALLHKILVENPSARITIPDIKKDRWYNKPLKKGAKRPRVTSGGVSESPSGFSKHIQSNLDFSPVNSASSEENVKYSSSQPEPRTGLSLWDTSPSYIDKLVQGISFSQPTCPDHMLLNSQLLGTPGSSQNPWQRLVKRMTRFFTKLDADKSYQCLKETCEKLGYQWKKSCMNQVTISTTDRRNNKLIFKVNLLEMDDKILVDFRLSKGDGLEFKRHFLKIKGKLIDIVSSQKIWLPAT

Q: How did the AC50 turn out when COc1cc(/C=C/C(=O)CC(=O)/C=C/c2ccc(O)c(OC)c2)ccc1O was run?
A: 2.59 µM (active)

Q: For O=C(/C=C/c1ccc(O)cc1)CC(=O)/C=C/c1ccc(O)cc1, which AC50 is on record?
A: 2.95 µM (active)

Q: For COc1cc(CCC(=O)CC(=O)CCc2ccc(O)c(OC)c2)ccc1O, which outcome is on record?
A: inactive
